Results on 37 molecules are retold here after PubChem BioAssay (NCATS).

Values joined by “and” are separate entries in the source; they are usually repeats but may differ in a detail not shown here. Identical values can stand only once. Results filed as inconclusive are left out. The source holds several records for some structures; these can differ, active in one and inactive in another. Unmarked numbers belong to inactive results. Active and inactive are the calls of the source. Calls come from the whole dose curve; as a rule, active = well fitted inhibition curve with a large enough effect; inconclusive = small, poorly fitted or top-dose-only effect; inactive = flat fitted curve, though single readings scatter.
% is set by controls: 0 for no effect and ±100 for the full control effect; potency is the fitted concentration of half-maximal effect.

In the assay the test system is HaCat. Put plainly: Cytotoxic Profiling of Annotated Libraries Using Quantitative High-Throughput Screening (AID 1296008). Note: nearly all actives have a fitted effect of over 60% in size. To be noted: Five cell lines viability, CellTiter-Glo ATP luminescence, 48-72 h; max response: stronger effect = lower value. Summed up: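 Cells exposed to compounds for 48 or 72 hr at 37 degrees Celsius. Viability read as ATP-coupled luminescence with CellTiter-Glo after 10 min at room temperature.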
A general note: ATP-based viability assays read luminescence as a measure of living cells.
As for `Cc1cnc(Nc2cccc(CN3CCOCC3)c2)nc1Nc1cccc(S(=O)(=O)NC(C)(C)C)c1`, the max response is -19.2% and the call was inactive. For `CS(=O)(=O)c1ccc(C2=C(c3ccccc3)C(=O)OC2)cc1` the same measures were -5.92% and “inactive”. For `O=C(O)CCNc1cc(N2CCc3ccccc3CC2)nc(-c2ccccn2)n1` the same measures were -11.8% and “inactive”.

With `CCn1c(-c2nonc2N)nc2cncc(CNC3CCNCC3)c21`, the max response was -17.9% and the result was inactive. In the case of `CC(C)CNc1ccnc(NCc2csc(-c3ccccc3)n2)n1`, the Potency was 16.4 µM (active) and the max response was -4.23%.

Turning to `Cn1c(=O)c(-c2c(Cl)cccc2Cl)cc2cnc(Nc3cccc(C(=O)O)c3)nc21`, the outcome was inactive. Regarding `CC1(C)CC(=O)c2c(C(F)(F)F)nn(-c3ccc(C(N)=O)c(NC4CCC(O)CC4)c3)c2C1` (stereo not given), the Potency was 132 nM (active) and 231 nM (active). As for `Cc1ccccc1-n1c(Cn2nc(-c3cccc(O)c3)c3c(N)ncnc32)nc2cccc(C)c2c1=O`, the molecule was called inactive. For the molecule `COc1cc(Nc2nc3ccccc3nc2NS(=O)(=O)c2ccc(NC(=O)c3ccc(C)c(OC)c3)cc2)cc(OC)c1`, the max response is -23.6% and -15%.

On to `CC1=C(C(=O)Nc2cc3cn[nH]c3cc2F)C(c2ccc(C(F)(F)F)cc2)CC(=O)N1` (stereo not given), for which the max response is 3.22% and the outcome was inactive. As for `NC(=O)c1ccc(N(C(N)=O)c2c(F)cccc2F)nc1-c1ccc(F)cc1F`, the max response was -19.1% and -25.7%.

With `Clc1ccc(C2(c3ccc(-c4cn[nH]c4)cc3)CCNCC2)cc1`, the Potency is 13 µM (active) and the call was inactive. Turning to `CC[C@]1(O)C[C@H]2CN(CCC3=c4ccccc4=N[C]3[C@@](C(=O)OC)(c3cc4c(cc3OC)N(C)[C@H]3[C@@](O)(C(N)=O)[C@H](O)[C@]5(CC)C=CCN6CC[C@]43[C@@H]65)C2)C1`, the max response was -10.4%. In the case of `NS(=O)(=O)c1cc(Cl)c(Cl)c(S(N)(=O)=O)c1`, the max response is -2.36% and the outcome was inactive. For the molecule `C[C@H](c1ccc(F)cc1CCCC(=O)O)N(c1cc(F)ccc1F)S(=O)(=O)c1ccc(Cl)cc1`, the molecule was called inactive. With `COc1nccc(-c2c(-c3ccc(F)cc3)ncn2C2CCC(O)CC2)n1` (stereo not given), the max response was -10.4% and the molecule was called inactive.

In the case of `CC(C)(OCc1nn(Cc2ccccc2)c2ccccc12)C(=O)O`, the max response was 3.78% and the molecule was classed as inactive. With `COc1ccc(CCC(=O)Nc2nc3ccc(Cl)cc3s2)cc1OC`, the max response was -6.83% and the molecule was classed as inactive. In the case of `c1cc(OCCN2CCCCC2)cc(-c2n[nH]c3ccc(-c4ncn[nH]4)cc23)c1`, the molecule was classed as inactive. With `CCN1CCN(c2ccc(Nc3cc(N(C)C(=O)Nc4c(Cl)c(OC)cc(OC)c4Cl)ncn3)cc2)CC1`, the Potency is 8.2 µM (active) and the max response was 4.46%.

With `CN(C)c1nc(Cc2ccc(NC(=O)c3ccc(C(F)(F)F)cc3)cc2)nc(N(C)C)c1CC(=O)O`, the result was inactive. As to `CN1c2ccccc2C(=O)N2CCc3c([nH]c4ccccc34)C21` (stereo not given), the max response is -3.12%. For the molecule `Cc1ccccc1C(C(=O)NC1CCCCC1)N(C(=O)CNc1ccc(C#N)cc1)c1cccc(F)c1` (stereo not given), the max response is -5.11% and the outcome was inactive.

With `Cc1ccc2c(c1)c1c(n2CCc2ccc(C)nc2)CCN(C)C1`, the max response was -15.7% and the result was inactive. Regarding `C[C@@]1(c2cc(-c3cncnc3)c(F)cc2F)CCSC(N)=N1`, the max response was -8.12% and -24.8%. With `Cc1cnc(-c2cc(N3CCN(C(=O)CCS(C)(=O)=O)CC3)ncc2Cl)c(C)c1`, the outcome was inactive. As to `CCN1C[C@H](C)n2c(c(O)c3c(=O)n(Cc4ccc(F)c(Cl)c4)nc(C(=O)NC)c32)C1=O`, the max response is -5.77% and -3.93%. Regarding `CNc1nc(Nc2ccc(C(=O)N3CCOCC3)cc2OC)ncc1Cl`, the outcome was inactive.

For `CC1CCN(c2cc(N3CCN(C)CC3)ccc2NC(=O)c2cc(C#N)c[nH]2)CC1`, the max response was 2.9% and the molecule was classed as inactive.

Turning to `Cc1cc2c(cc1C1(c3ccc(C(=O)O)cn3)CC1)C(C)(C)CCC2(C)C`, the max response was -17.6%. In the case of `c1ccc(CNc2nc(N3CCOc4ccccc43)nc3c2CCCC3)cc1`, the max response was -18.6% and -15.3%. Regarding `COc1ccnc(CS(=O)c2nc3ccc(OC(F)F)cc3[nH]2)c1OC` (stereo not given), the max response was -12.5% and the molecule was classed as inactive. Consider `O=C(CO)N1CCC(c2[nH]nc(-c3ccc(Cl)cc3)c2-c2ccncn2)CC1`, for which the max response is -4.95%. On to `COc1nc(C)cnc1NS(=O)(=O)c1cccnc1-c1ccc(-c2nnco2)cc1`, for which the max response is 3.49% and the molecule was called inactive. Take `CCCCn1c(=O)n(Cc2ccccc2F)c(=O)c2[nH]c(Cc3ccc(NC(C)=O)cc3)nc21`: the max response was -7.85% and the outcome was inactive. `COC(=O)N1CCN(Cc2cccc(NC(=O)Nc3ccc(C)nc3)c2F)CC1`: the max response was 3.64% and 2.27%.

Turning to `Nc1ccc(-c2ccc3ncc4ccc(=O)n(-c5cccc(C(F)(F)F)c5)c4c3c2)cn1`, the Potency was 2.64 µM (active) and 2.91 µM (active).
